PubChem BioAssay AID435005 (Broad Institute, 2010)
About 2,400 (0.8%) of roughly 300,000 compounds were called active. The sample holds actives, similar compounds and a random draw of the others, so the mix is not that of the screen. A number with no mark means an inactive call.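 How the source made its calls: active means Every replicate reaches about 75%, or at least half do and their mean reaches it too (limit read from the data); inconclusive means At least half of replicates reach the limit but their mean does not; inactive means Under half of replicates reach the limit.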

experiment: inhibitors of cytokine-induced beta cell apoptosis, primary screen, luminescence (AID 435005); settings: INS-1E cytokine-induced death, ATP luminescence, 48 h; stronger effect = higher value; percent of positive-control rescue, neutral wells zero; concentration not given here;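 further: 0% = cytokine-treated negative control wells and 100% = positive control rescue; higher means more ATP so stronger rescue from cytokine killing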

Compared with `COc1ccc2nc3n(c(=O)c2c1)-c1cc(C)ccc1C(=O)NC3Cc1ccc(O)cc1` (stereo not drawn), `CC(C)CC1NC(=O)c2cc(Cl)ccc2-n2c1nc1ccccc1c2=O` (stereo not drawn) is lower in protection from apoptosis: 9.76% for the first, -3.6% for the second.

Compared with `COc1ccc(NS(=O)(=O)c2cc(NC(=O)c3ccc(S(=O)(=O)N(C)C)cc3)ccc2N2CCOCC2)cc1`, `CC(=O)Nc1ccc(S(=O)(=O)Nc2ccc(N3CCOCC3)c(F)c2)cc1` is lower in protection from apoptosis: 5.26% for the first, 2.71% for the second.

Compared with `COc1ccccc1OCCNC(=O)C(CCSC)NC(=O)COc1ccccc1` (stereo not drawn), `O=C(CCCOc1ccccc1)NNC(=O)c1ccc(Cl)cc1` is higher in protection from apoptosis: -1.66% for the first, -1.22% for the second.

Going from `Cc1cc(N2CCN(S(=O)(=O)c3ccc(C)c(C)c3)CC2)c2ccccc2n1` to `Cc1ccc(C)c(S(=O)(=O)N2CCN(C(=O)Nc3ccccc3)CC2)c1`, the protection from apoptosis falls from 10.4% to -4.43%.

Going from `COc1ccc(C)cc1S(=O)(=O)N1CCN(S(=O)(=O)c2cc(C(=O)O)ccc2C)CC1` to `Cc1ccc(S(=O)(=O)N2CCN(C(=O)CN3C(=O)NC(C)(c4ccc(Cl)cc4)C3=O)CC2)c(C)c1` (stereo not drawn), the protection from apoptosis rises from -3.1% to 0.524%.

Going from `Cc1ccc(S(=O)(=O)N2CCN(C)CC2)cc1` to `CCOc1ccc(CN2CCCN(C)CC2)cc1`, the protection from apoptosis falls from 4.63% to -3.58%.

Going from `COC(=O)[C@]1(CC(C)C)N[C@H](c2ccc(SC3CCCCC3)cc2)[C@@H]2C(=O)N(C)C(=O)[C@@H]21` to `CCCSc1ccc([C@H]2N[C@@](Cc3ccccc3)(C(=O)OC)[C@H]3C(=O)N(C)C(=O)[C@@H]23)cc1`, the protection from apoptosis falls from 2.66% to -4.97%.

First: C[C@H](CO)N1C[C@H](C)[C@@H](CN(C)C(=O)NC2CCCCC2)Oc2ccc(NC(=O)c3ccncc3)cc2C1=O
Second: C[C@H](CO)N1C[C@H](C)[C@@H](CN(C)S(=O)(=O)c2ccc(F)cc2)Oc2ccc(NC(=O)CCC(F)(F)F)cc2C1=O
The protection from apoptosis of the first is lower: -8.1% for the first, -4.6% for the second.

Compared with `CCOc1ccc(NS(=O)(=O)c2ccc(Cl)c(C(=O)N(C)Cc3cccnc3)c2)cc1`, `COc1cc(NS(=O)(=O)c2ccc(NC(C)=O)cc2)cc(OC)c1` is higher in protection from apoptosis: 5.11% for the first, 25.4% for the second.

Compared with `COc1ccccc1CNC(=O)COC(=O)c1cccs1`, `COc1ccccc1NC(=O)COC(=O)CNC(=O)C1CCCCC1` is higher in protection from apoptosis: -8.13% for the first, -4.98% for the second.

Compared with `O=C1NC[C@@H](c2ccccc2)OC(=O)[C@H](Cc2ccc(F)cc2)CC/C=C/C[C@H]1CC(=O)N(CCO)Cc1ccccc1`, `CC(C)(C)OC(=O)C[C@H]1C/C=C\C[C@@H](CC(=O)N[C@H](CO)Cc2ccccc2)C(=O)NC[C@@H](c2ccccc2)OC1=O` is higher in protection from apoptosis: 5.81% for the first, 6.61% for the second.

First: C#CCOCCOCCOCCNc1nc(N2CCN(C(=O)[C@H](CCCN=C(N)N)n3cc(C(N)[C@@H](C)CC)nn3)CC2)nc(N2CCN(C(=O)[C@H](CO)n3cc([C@@H](N)C(C)C)nn3)CC2)n1 (stereo partly drawn)
Second: CCCCN(C(=O)C1=NN(c2cc(C)ccc2C)C(=O)CC1)c1c(N)n(CCC)c(=O)[nH]c1=O
The protection from apoptosis of the first is lower: -10.4% for the first, 1.47% for the second.

Going from `COc1c(O)ccc2c1CN1CCc3cc4c(cc3C1C2)OCO4` (stereo not drawn) to `O=C(NCc1ccc2c(c1)OCO2)c1cc([N+](=O)[O-])ccc1N1CCOCC1`, the protection from apoptosis rises from -2.11% to 12.9%.

Going from `O=C(CNC(=O)c1ccco1)NNC(=O)c1ccc(Br)cc1` to `COc1cc(OC)cc(C(=O)NNC(=O)Cc2cccs2)c1`, the protection from apoptosis rises from -6.27% to -2.67%.

Going from `CC1O[C@H](OC2C(COC3OC(CO)C(O)[C@H](O)C3O)OC(OC3CC[C@]4(C)C(CC[C@@]5(C)[C@@H]4C=C[C@]46OC[C@@]7(CCC(C)(C)C[C@H]74)C(O)C[C@@]56C)C3(C)C)C(O)C2O)C(O)C(O)C1O` (stereo partly drawn) to `C[C@]12CC[C@H](O)CC1=CCC1C2CC[C@@]2(C)C1CC[C@@H]2NC(=O)CCC(=O)O` (stereo partly drawn), the protection from apoptosis rises from -6.92% to 0.606%.

Going from `O=C(COC(=O)C1CCCO1)Nc1nc(-c2ccc(F)cc2)cs1` (stereo not drawn) to `COc1ccc(OCC(=O)NNC(=O)C2CCC2)cc1`, the protection from apoptosis falls from 0.639% to -4.44%.

Compared with `c1ccc2c(CCN3CCNC[C@H]3Cc3cccc4ccccc34)cccc2c1`, `O=C(NCCc1c[nH]c2ccccc12)C1CCN(Cc2ccc(Br)cc2)CC1` is lower in protection from apoptosis: 1.24% for the first, -12.4% for the second.

Compared with `COc1ccc(S(=O)(=O)/N=C2\C=C(NS(=O)(=O)c3ccccc3)C(=O)c3ccccc32)cc1`, `COc1ccc(C(=O)C(C)OC(=O)c2cccc(S(=O)(=O)Nc3c(C)n(C)n(-c4ccccc4)c3=O)c2)cc1` (stereo not drawn) is lower in protection from apoptosis: 1.27% for the first, -20.9% for the second.

First: COC(=O)[C@]1(Cc2ccccc2)N[C@H](CN(C)S(=O)(=O)c2ccc(F)cc2)[C@@H]2C(=O)N(Cc3ccccc3)C(=O)[C@@H]21
Second: Cc1ccc(S(=O)(=O)N(C)CC(=O)NCC(c2ccc(F)cc2)N2CCOCC2)cc1 (stereo not drawn)
The protection from apoptosis of the first is higher: 10.3% for the first, -2.01% for the second.

Compared with `Cc1cc(CN(C)C(=O)c2cc(COc3ccc(C)c(C)c3)on2)n[nH]1`, `Cc1ccc(OCc2cc(C(=O)N(C)CCc3ccccc3)no2)cc1C` is lower in protection from apoptosis: -0.122% for the first, -0.126% for the second.

Compared with `O=C(COC(=O)COc1ccccc1F)Nc1cccc(S(=O)(=O)N2CCCCC2)c1`, `O=C(Nc1cccc(S(=O)(=O)N2CCCCC2)c1)c1cncc(Br)c1` is higher in protection from apoptosis: -4.07% for the first, -1.23% for the second.

Going from `O=C(NCCCN1CCOCC1)c1cn(-c2ccccc2)nc1-c1ccc(F)cc1` to `CCCOc1ccc(C(=O)NCCc2ccccc2)cc1`, the protection from apoptosis rises from -0.73% to 9.99%.

Going from `CCOC(=O)c1ccccc1C(=O)N1CCOCCOCCOCC1` to `Cc1noc(C)c1C(=O)N1CCOCC1`, the protection from apoptosis falls from 0.0542% to -4.19%.

First: COc1ccc(C)cc1NC(=O)CSc1cccc[n+]1[O-]
Second: CC(=O)c1c(C)oc2ccc(NS(=O)(=O)c3ccccc3)cc12
The protection from apoptosis of the first is lower: -1.83% for the first, -0.111% for the second.

Going from `CSc1ncccc1C(=O)NCC(c1ccco1)N1CCCCC1` (stereo not drawn) to `O=C(CN1C(=O)NC2(CCCCCC2)C1=O)Nc1ccc([N+](=O)[O-])cc1`, the protection from apoptosis rises from -20.2% to 0.997%.

First: CC(C(=O)N1CCc2ccccc21)N(C)CC(=O)Nc1ccc(F)cc1 (stereo not drawn)
Second: CC(=O)c1c(C)oc2ccc(NS(=O)(=O)c3ccc(C(=O)O)cc3)cc12
The protection from apoptosis of the first is higher: 6.77% for the first, -1.56% for the second.

Compared with `Fc1ccc2cnc(-c3ccccc3)cc2c1`, `CCOc1ccccc1C1CC(c2ccccc2)Nc2nc(N)nn21` (stereo not drawn) is higher in protection from apoptosis: -4.87% for the first, 2.14% for the second.

First: CCN(CC)CCCN=Cc1c(O)n(-c2ccc(C)cc2)c(=O)c2ccccc12
Second: CCOc1ccc(-n2c(O)c(/C=N/c3ccnn3Cc3ccncc3)c3ccccc3c2=O)cc1
The protection from apoptosis of the first is higher: -3.92% for the first, -6.16% for the second.

First: C/C(=N\NS(=O)(=O)c1ccccc1)c1c(O)cc(C)oc1=O
Second: Cc1csc2nc(COC(=O)c3cccc(N(C)C)c3)cc(=O)n12
The protection from apoptosis of the first is lower: -4% for the first, 0.447% for the second.

First: COc1ccc(C2CC(c3ccc(Cl)cc3Cl)Nc3nc(N)nn32)cc1OC (stereo not drawn)
Second: Nc1nc2n(n1)C(c1ccco1)CC(c1ccc(Cl)c(Cl)c1)N2 (stereo not drawn)
The protection from apoptosis of the first is lower: -0.0368% for the first, 0.887% for the second.

First: COc1ccc(C2CC(c3ccc(C)cc3)Nc3nc(N)nn32)cc1 (stereo not drawn)
Second: COc1ccc(C2=Nn3c(nnc3-c3ccccc3OC)SC2)cc1OC1CCCC1
The protection from apoptosis of the first is lower: -2.94% for the first, 31.3% for the second.

First: CCCCCCSc1ccc([C@@H]2[C@H]3C(=O)N(CC)C(=O)[C@H]3[C@]3(C(=O)OC)CCCCN23)cc1
Second: O=C(CN1C(=O)NC2(CCCC2)C1=O)Nc1cc(C(F)(F)F)ccc1N1CCOCC1
The protection from apoptosis of the first is higher: 2.19% for the first, 1.66% for the second.

Compared with `COC(=O)C1=C(C)NC(=S)NC1c1ccc(OCC(=O)N2CC(C)OC(C)C2)c(OC)c1` (stereo not drawn), `CCCOc1ccc(Cc2c(O)nc(SC)[nH]c2=O)cc1C` is lower in protection from apoptosis: 0.55% for the first, -2.93% for the second.

First: O=C(CCCO)N/N=C/c1cc(Br)ccc1O
Second: O=C(N/N=C/c1ccccc1O)C1CCCC1
The protection from apoptosis of the first is lower: 2.57% for the first, 8.23% for the second.

With `Cc1ccc(S(=O)(=O)N2CCN(c3ncnc4ccccc34)CC2)cc1` the protection from apoptosis was 102% (active).
With `Cc1ccc(C)c(S(=O)(=O)N2CCN(c3ncnc4sccc34)CC2)c1` the protection from apoptosis was 112% (active).
With `COc1ccc2cc1Oc1ccc(cc1)C[C@H]1c3cc(c(OC)cc3CCN1C)Oc1c(O)c(OC)cc3c1[C@H](C2)N(C)CC3` the protection from apoptosis was 98.5% (active).
With `C=C(C)C(=O)O[C@H]1C/C(C)=C\C(=O)/C=C(\C)[C@H](O)[C@@H]2OC(=O)C(=C)[C@@H]21` the protection from apoptosis was 96.8% (active).
In the case of `CC(C)CC[n+]1ccn(C2=C([O-])c3ccccc3C(=O)/C2=N\S(=O)(=O)c2ccccc2)c1`, the protection from apoptosis was 95% (active).
With `CN(Cc1cccnc1)C(=O)c1cc(COc2ccc3ncccc3c2)on1` the protection from apoptosis was 101% (active).
With `Cc1oc2c(c1C(=O)N1CCOCC1)C(=O)c1ccccc1C2=O` the protection from apoptosis was 108% (active).
With `CC(=O)Nc1ccc(S(=O)(=O)Nc2ccc(N3CCCCC3)cc2)cc1` the protection from apoptosis was 119% (active).
For `COc1ccc(S(=O)(=O)Nc2ccc3oc(C)c(C(C)=O)c3c2)cc1`, the protection from apoptosis was 87.4% (active).
With `CCOc1ccc(-n2c(O)c(/C=N/Nc3nc(C)cc(C)n3)c3ccccc3c2=O)cc1` the protection from apoptosis was 83.2% (active).
In the case of `Cc1ccc(C2CC(c3cccc(C)c3)n3nc(N)nc3N2)cc1` (stereo not drawn), the protection from apoptosis was 101% (active).
With `Cc1ccc(C2CC(c3cccc(Br)c3)n3nc(N)nc3N2)cc1` (stereo not drawn) the protection from apoptosis was 91.3% (active).
With `O=C(N/N=C/c1ccccc1O)/C(=C/c1ccccc1)CCO` the protection from apoptosis was 85.8% (active).
With `CCCOc1ccc(Cc2c(Cl)nc(SC)nc2NC)cc1` the protection from apoptosis was 82.7% (active).
For `CCOc1ccc(CN2CCN(Cc3c[nH]c4ccccc34)CC2)cc1`, the protection from apoptosis was 76.1% (active).
